# Data taken from PubChem BioAssay (NCI).
# Compounds without any hit were thinned out: in the full panel of roughly 79,000, 15% have a hit. A number with no mark means an inactive call. The source made the active and inactive calls. Cut-off read from the data, not from the text of the source: active = growth inhibition above about 70%; inactive = the rest.
# Assays:
# [1] = NCI Yeast Anticancer Drug Screen. Data for the wt1 strain (AID 149);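 note: 0% = growth of vehicle-treated wt1 cultures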; conditions: S. cerevisiae wt1 strain (SPY 50644) growth inhibition, hits give high values
# Summary of the method: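 Growth inhibition read against vehicle controls after compound exposure of the wt1 yeast strain.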
# [2] = NCI Yeast Anticancer Drug Screen. Data for the rad50EPP+ strain (AID 151);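 note: 0% = growth of vehicle-treated control cultures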; conditions: S. cerevisiae rad50 mutant strain, hits give high values
# Summary of the method: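 Compounds were applied to the rad50EPP+ yeast strain, which bears a defined DNA repair alteration, and growth inhibition was determined relative to vehicle-treated cultures.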
# [3] = NCI Yeast Anticancer Drug Screen. Data for the mgt1 strain (AID 153); conditions: S. cerevisiae mgt1 mutant growth inhibition, hits give high values
# Summary of the method: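 Strain: mgt1 yeast, one of a set carrying defined DNA damage repair or cell cycle control alterations. Compound-treated growth compared with vehicle.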
# [4] = NCI Yeast Anticancer Drug Screen. Data for the rad50 strain (AID 155);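 note: 0% = growth of vehicle-only cultures of the same strain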; conditions: S. cerevisiae rad50 strain growth inhibition, hits give high values
# Summary of the method: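 Readout: growth inhibition relative to vehicle-treated cultures. Compound exposure was carried out in a genetically defined yeast strain deficient in DNA damage repair.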
# [5] = NCI Yeast Anticancer Drug Screen. Data for the mec2-1 strain (AID 157); conditions: S. cerevisiae mec2-1 strain, hits give high values
# Summary of the method: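 Strain: mec2-1 (DNA repair/cell cycle alteration). Compound exposure, then growth measured; inhibition expressed relative to vehicle.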
# [6] = NCI Yeast Anticancer Drug Screen. Data for the rad14 strain (AID 159);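 note: 0% = growth of vehicle-treated control cultures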; conditions: S. cerevisiae rad14 strain growth inhibition, hits give high values
# Summary of the method: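 Growth inhibition vs vehicle controls; genetically altered yeast strain (DNA damage repair defect) treated with test compounds.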
# [7] = NCI Yeast Anticancer Drug Screen. Data for the sgs1 mgt1 strain (AID 161);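 note: 0% = growth of cultures given vehicle only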; conditions: S. cerevisiae sgs1 mgt1 strain, hits give high values
# Summary of the method: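 Genetically altered yeast, compound exposure, growth inhibition relative to vehicle.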
# [8] = NCI Yeast Anticancer Drug Screen. Data for the CLN2oe strain (AID 163);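 note: 0% = growth of vehicle-only control cultures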; conditions: S. cerevisiae CLN2oe strain, hits give high values
# Summary of the method: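 Growth of a genetically modified yeast strain is measured after compound exposure and compared with cultures given vehicle alone.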
# [9] = NCI Yeast Anticancer Drug Screen. Data for the cln2 rad14 strain (AID 165);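 note: 0% = growth equal to vehicle treated cultures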; conditions: S. cerevisiae cln2 rad14 strain, hits give high values
# Summary of the method: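 Compounds are applied to the cln2 rad14 yeast strain, and growth is then compared with that of vehicle-treated cultures to give inhibition.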
# [10] = NCI Yeast Anticancer Drug Screen. Data for the bub3 strain (AID 167); conditions: S. cerevisiae bub3 mutant strain, hits give high values
# Summary of the method: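 Readout: yeast growth inhibition, expressed relative to vehicle-only wells. The test organism is a mutant strain from a panel with lesions in DNA repair or checkpoint genes.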
# [11] = NCI Yeast Anticancer Drug Screen. Data for the wt2 strain (AID 169);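 note: 0% = growth of vehicle-treated yeast cultures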; conditions: S. cerevisiae wt2 strain growth inhibition, hits give high values
# Summary of the method: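 This strain belongs to a panel of yeast strains with defined genetic alterations in DNA damage repair or cell cycle control. Compounds are applied, and growth inhibition is measured against vehicle-treated cultures.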
# [12] = NCI Yeast Anticancer Drug Screen. Data for the mlh1 strain (AID 171);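 note: 0% = growth of vehicle-treated control cultures of the same strain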; conditions: S. cerevisiae mlh1 strain growth inhibition, hits give high values
# Summary of the method: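 Growth of the mutant yeast strain after compound exposure, expressed as inhibition relative to vehicle-only controls.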
# [13] = NCI Yeast Anticancer Drug Screen. Data for the sgs1 strain (AID 173);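 note: 0% = growth of vehicle-only control cultures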; conditions: S. cerevisiae sgs1 mutant, hits give high values
# Summary of the method: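 Growth of a yeast strain bearing a defined genetic alteration is measured after compound treatment. Inhibition is expressed relative to vehicle-only controls.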
# [14] = NCI Yeast Anticancer Drug Screen. Data for the mlh1 rad18 strain (AID 175); conditions: S. cerevisiae mlh1 rad18 strain growth inhibition, hits give high values
# Summary of the method: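 Read-out is yeast growth inhibition, calculated against vehicle-only controls. The compound was applied to a strain engineered with DNA damage repair alterations.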
# [15] = NCI Yeast Anticancer Drug Screen. Data for the rad18 strain (AID 177); conditions: S. cerevisiae rad18 mutant growth inhibition, hits give high values
# Summary of the method: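 Growth of the mutant yeast strain after compound exposure, normalised to vehicle-only cultures.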
# [16] = at 5.0 µM (retest, dose inferred, filed as 0.5)
# [17] = at 50.0 µM (retest, dose inferred, filed as 5.0)
structure (smiles),measurement,setting,value
CCCCCCC(CCl)c1sc(-c2csc(CCNC(=O)OC(C)(C)C)n2)nc1C(=O)OC (stereo unspecified),growth inhibition,[1]; at 1.2 µM,-1%
same,growth inhibition,[1]; at 3.7 µM,-4%
same,growth inhibition,[1]; at 11.0 µM,-5%
same,growth inhibition,[1]; at 33.0 µM,-5%
same,growth inhibition,[1]; at 100.0 µM,30%
same,growth inhibition,[2]; at 1.2 µM,-1%
same,growth inhibition,[2]; at 3.7 µM,1%
same,growth inhibition,[2]; at 11.0 µM,2%
same,growth inhibition,[2]; at 33.0 µM,4%
same,growth inhibition,[2]; at 100.0 µM,19%
same,growth inhibition,[3]; at 1.2 µM,-1%
same,growth inhibition,[3]; at 3.7 µM,-3%
same,growth inhibition,[3]; at 11.0 µM,-6%
same,growth inhibition,[3]; at 33.0 µM,2%
same,growth inhibition,[3]; at 100.0 µM,98% (active)
same,growth inhibition,[4]; at 1.2 µM,-1%
same,growth inhibition,[4]; at 3.7 µM,1%
same,growth inhibition,[4]; [16],-23%
same,growth inhibition,[4]; at 11.0 µM,5%
same,growth inhibition,[4]; at 33.0 µM,24%
same,growth inhibition,[4]; [17],11%
same,growth inhibition,[4]; at 50.0 µM,-2.85%
same,growth inhibition,[4]; at 100.0 µM,97% (active)
same,growth inhibition,[5]; at 1.2 µM,0%
same,growth inhibition,[5]; at 3.7 µM,-3%
same,growth inhibition,[5]; [16],-11%
same,growth inhibition,[5]; at 11.0 µM,0%
same,growth inhibition,[5]; at 33.0 µM,6%
same,growth inhibition,[5]; [17],39%
same,growth inhibition,[5]; at 50.0 µM,30.1%
same,growth inhibition,[5]; at 100.0 µM,96% (active)
same,growth inhibition,[6]; at 1.2 µM,0%
same,growth inhibition,[6]; at 3.7 µM,1%
same,growth inhibition,[6]; at 11.0 µM,6%
same,growth inhibition,[6]; at 33.0 µM,23%
same,growth inhibition,[6]; at 100.0 µM,97% (active)
same,growth inhibition,[7]; [16],17%
same,growth inhibition,[7]; [17],27%
same,growth inhibition,[7]; at 50.0 µM,-13.5%
same,growth inhibition,[8]; at 1.2 µM,-3%
same,growth inhibition,[8]; at 3.7 µM,-2%
same,growth inhibition,[8]; at 11.0 µM,-9%
same,growth inhibition,[8]; at 33.0 µM,-10%
same,growth inhibition,[8]; at 100.0 µM,66%
same,growth inhibition,[9]; [16],47%
same,growth inhibition,[9]; [17],-2%
same,growth inhibition,[9]; at 50.0 µM,-42.5%
same,growth inhibition,[10]; at 1.2 µM,-1%
same,growth inhibition,[10]; at 3.7 µM,0%
same,growth inhibition,[10]; [16],-21%
same,growth inhibition,[10]; at 11.0 µM,2%
same,growth inhibition,[10]; at 33.0 µM,8%
same,growth inhibition,[10]; [17],47%
same,growth inhibition,[10]; at 50.0 µM,9.85%
same,growth inhibition,[10]; at 100.0 µM,94% (active)
same,growth inhibition,[11]; at 1.2 µM,-3%
same,growth inhibition,[11]; at 3.7 µM,-5%
same,growth inhibition,[11]; at 11.0 µM,-5%
same,growth inhibition,[11]; at 33.0 µM,-6%
same,growth inhibition,[11]; at 100.0 µM,97% (active)
same,growth inhibition,[12]; at 1.2 µM,-3%
same,growth inhibition,[12]; at 3.7 µM,-2%
same,growth inhibition,[12]; at 11.0 µM,-4%
same,growth inhibition,[12]; at 33.0 µM,-1%
same,growth inhibition,[12]; at 100.0 µM,97% (active)
same,growth inhibition,[13]; at 1.2 µM,-2%
same,growth inhibition,[13]; at 3.7 µM,0%
same,growth inhibition,[13]; at 11.0 µM,1%
same,growth inhibition,[13]; at 33.0 µM,14%
same,growth inhibition,[13]; at 100.0 µM,97% (active)
same,growth inhibition,[14]; [16],-15%
same,growth inhibition,[14]; [17],88% (active)
same,growth inhibition,[14]; at 50.0 µM,43.5%
same,growth inhibition,[15]; at 1.2 µM,-2%
same,growth inhibition,[15]; at 3.7 µM,2%
same,growth inhibition,[15]; at 11.0 µM,16%
same,growth inhibition,[15]; at 33.0 µM,65%
same,growth inhibition,[15]; at 100.0 µM,96% (active)
CN(Cc1cccc2ccccc12)Cc1cccc2ccccc12,growth inhibition,[1]; at 1.2 µM,1%
same,growth inhibition,[1]; at 3.7 µM,1%
same,growth inhibition,[1]; at 11.0 µM,-1%
same,growth inhibition,[1]; at 33.0 µM,-2%
same,growth inhibition,[1]; at 100.0 µM,-1%
same,growth inhibition,[2]; at 1.2 µM,-1%
same,growth inhibition,[2]; at 3.7 µM,5%
same,growth inhibition,[2]; at 11.0 µM,24%
same,growth inhibition,[2]; at 33.0 µM,34%
same,growth inhibition,[2]; at 100.0 µM,36%
same,growth inhibition,[3]; at 1.2 µM,-2%
same,growth inhibition,[3]; at 3.7 µM,-3%
same,growth inhibition,[3]; at 11.0 µM,-7%
same,growth inhibition,[3]; at 33.0 µM,-2%
same,growth inhibition,[3]; at 100.0 µM,3%
same,growth inhibition,[4]; at 1.2 µM,0%
same,growth inhibition,[4]; at 3.7 µM,-3%
same,growth inhibition,[4]; [16],1%
same,growth inhibition,[4]; at 11.0 µM,7%
same,growth inhibition,[4]; at 33.0 µM,6%
same,growth inhibition,[4]; [17],76% (active)
same,growth inhibition,[4]; at 50.0 µM,60.5%
same,growth inhibition,[4]; at 100.0 µM,9%
same,growth inhibition,[5]; at 1.2 µM,-2%
same,growth inhibition,[5]; at 3.7 µM,-2%
same,growth inhibition,[5]; [16],15%
same,growth inhibition,[5]; at 11.0 µM,-3%
same,growth inhibition,[5]; at 33.0 µM,1%
same,growth inhibition,[5]; [17],26%
same,growth inhibition,[5]; at 50.0 µM,16.7%
same,growth inhibition,[5]; at 100.0 µM,11%
same,growth inhibition,[6]; at 1.2 µM,0%
same,growth inhibition,[6]; at 3.7 µM,2%
same,growth inhibition,[6]; at 11.0 µM,0%
same,growth inhibition,[6]; at 33.0 µM,13%
same,growth inhibition,[6]; at 100.0 µM,30%
same,growth inhibition,[7]; [16],2%
same,growth inhibition,[7]; [17],51%
same,growth inhibition,[7]; at 50.0 µM,59.7%
same,growth inhibition,[8]; at 1.2 µM,-3%
same,growth inhibition,[8]; at 3.7 µM,-6%
same,growth inhibition,[8]; at 11.0 µM,-18%
same,growth inhibition,[8]; at 33.0 µM,-15%
same,growth inhibition,[8]; at 100.0 µM,-17%
same,growth inhibition,[9]; [16],-17%
same,growth inhibition,[9]; [17],10%
same,growth inhibition,[9]; at 50.0 µM,33.2%
same,growth inhibition,[10]; at 1.2 µM,-2%
same,growth inhibition,[10]; at 3.7 µM,1%
same,growth inhibition,[10]; [16],-12%
same,growth inhibition,[10]; at 11.0 µM,-25%
same,growth inhibition,[10]; at 33.0 µM,6%
same,growth inhibition,[10]; [17],87% (active)
same,growth inhibition,[10]; at 50.0 µM,73.7% (active)
same,growth inhibition,[10]; at 100.0 µM,2%
same,growth inhibition,[11]; at 1.2 µM,-2%
same,growth inhibition,[11]; at 3.7 µM,0%
same,growth inhibition,[11]; at 11.0 µM,-4%
same,growth inhibition,[11]; at 33.0 µM,3%
same,growth inhibition,[11]; at 100.0 µM,9%
same,growth inhibition,[12]; at 1.2 µM,4%
same,growth inhibition,[12]; at 3.7 µM,2%
same,growth inhibition,[12]; at 11.0 µM,-2%
same,growth inhibition,[12]; at 33.0 µM,-10%
same,growth inhibition,[12]; at 100.0 µM,13%
same,growth inhibition,[13]; at 1.2 µM,2%
same,growth inhibition,[13]; at 3.7 µM,2%
same,growth inhibition,[13]; at 11.0 µM,2%
same,growth inhibition,[13]; at 33.0 µM,19%
same,growth inhibition,[13]; at 100.0 µM,24%
same,growth inhibition,[14]; [16],-10%
same,growth inhibition,[14]; [17],41%
same,growth inhibition,[14]; at 50.0 µM,57.8%
